CYP2C19 inhib: blocks human cytochrome P450 2C19; inhibition, % at 5 µM; 96,000 compounds, 21% hits; CYP2C19 Supersomes, luciferin-H EGE luminescence, 30 min; AID 778;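 active = CYP2C19 inhibition above a set limit at 5 µM in the primary screen, cut at about 50% in these data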
Target sequence (P33261 whole entry, looked up): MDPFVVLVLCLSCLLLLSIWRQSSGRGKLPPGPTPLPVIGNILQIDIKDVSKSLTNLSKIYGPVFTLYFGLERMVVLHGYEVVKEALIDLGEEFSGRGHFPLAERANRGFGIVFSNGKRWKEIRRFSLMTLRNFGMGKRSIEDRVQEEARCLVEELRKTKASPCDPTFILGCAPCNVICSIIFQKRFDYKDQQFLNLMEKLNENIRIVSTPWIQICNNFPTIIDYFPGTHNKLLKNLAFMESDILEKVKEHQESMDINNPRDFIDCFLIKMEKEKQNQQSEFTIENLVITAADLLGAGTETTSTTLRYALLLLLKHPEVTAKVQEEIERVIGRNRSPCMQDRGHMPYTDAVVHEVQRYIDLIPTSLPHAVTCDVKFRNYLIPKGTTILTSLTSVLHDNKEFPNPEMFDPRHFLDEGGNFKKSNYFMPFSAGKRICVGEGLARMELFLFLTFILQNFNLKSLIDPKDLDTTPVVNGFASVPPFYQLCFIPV
CYP2C9 inhib: inhibitors of human CYP2C9 | CYP2C9 Supersomes, luciferin-H conversion, luminescence | inhibition, % at 5 µM | 96,000 compounds, 20% hits | AID 777;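 active = blocking of liver enzyme CYP2C9 beyond about 50% at 5 µM, limit read from the data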
CYP2C19 activ: increases human CYP2C19 enzyme activity | P33261 | recombinant CYP2C19, luciferin-H EGE luminescence; active compounds read high; 0 = fully inhibited enzyme, 1 = untreated enzyme | activation factor at 5 µM | 96,000 tested, under 10 active;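 active = activation factor of at least 2 at 5 µM in the primary screen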
Cav32 inh: blocks human Cav3.2 T-type calcium channel; B-score at 10 µM; Cav3.2-expressing cells, Fluo-4 calcium fluorescence FDSS; active compounds read low; 100,000 compounds, 4% hits; O95180;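 active = single-dose well whose peak fluorescence ratio is a statistical outlier from its plate by either plate-standardised score or position-corrected B-score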
CYP2C9 activ: activators of human CYP2C9; 96,000 compounds, 1.4% hits; activation factor at 5 µM; recombinant CYP2C9, luciferin-H conversion, luminescence; active compounds read high; factor 1 = untreated enzyme, 0 = blocked; P11712;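 active = activation factor of 2 or more for CYP2C9 at a 5 µM dose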
Numbers stand for hits; - = inactive; . = no result shown. In the library only some 27% were active in any assay of this set; here they are far more common.

SMILES | CYP2C19 inhib | CYP2C9 inhib | CYP2C19 activ | Cav32 inh | CYP2C9 activ
Cc1ccc(-c2csc(NC(=O)CSc3nc(C)cs3)n2)cc1 | . | . | . | -4.6 | .
C[C@@H](C(=O)Nc1ccc2ccccc2c1)[C@@H]1C[C@@]1(C)[C@@H](NC(=O)c1ccccc1)c1ccccc1 | . | . | . | -3.9 | .
O=C(C1CCCCC1)N(Cc1ccccc1)c1ccccn1 | - | - | - | . | -
Cc1ccc(S(=O)(=O)NCC(=O)N(CC(=O)NC2CCCCC2)CC2CCCO2)cc1 (stereo unspecified) | - | - | - | - | -
Cn1cccc1/C=C1\CC(C(C)(C)C)C/C(=C\c2cccn2C)C1=O (stereo unspecified) | - | - | - | -9.1 | -
Cc1ccc(NC(=O)N/C=C/c2ccco2)c(C)c1 | 76 | 61 | - | . | -
CCC(c1nnnn1CS(=O)(=O)c1ccc(C)cc1)N1CCN(c2nc3ccccc3s2)CC1 (stereo unspecified) | - | - | - | - | -
Cc1c(C(=O)O)sc2ncn(C)c(=O)c12 | - | - | - | . | -
Oc1ccc(NCc2ccccc2OCc2ccccc2F)cc1 | 52 | - | - | - | -
COc1ccc(NC(=O)[C@@H]2CC=C[C@@H]3CCN(C4CCCCC4)C(=O)[C@@H]32)cc1 | . | . | . | - | .
CCOc1cc(CNc2ccccc2)cc(Br)c1OCc1ccccc1F | - | 54 | - | - | -
CC(=O)Nc1ccc(S(=O)(=O)NCC(=O)OCC(=O)N2CCc3ccccc32)cc1 | - | 71.3 | - | - | -
CCOC(=O)Cn1c(=O)oc2cc(S(=O)(=O)NCCc3ccc(OCC)c(OCC)c3)ccc21 | - | 56 | - | - | -
COc1cc(C(c2nnnn2C(C)(C)C)N2CCN(C)CC2)cc(OC)c1OC (stereo unspecified) | - | - | - | - | -
COc1cccc(-n2c(C)nn(C)c2=O)c1 | - | - | - | - | -
COCc1nc2ccccc2n1Cc1ccccc1 | 79.3 | - | - | - | -
C=C(C)Cn1c(C2CC(=O)N(c3ccccc3F)C2)nc2ccccc21 (stereo unspecified) | . | . | . | - | .
CC(/C=N\N1CCN(c2ccc(Cl)cc2)CC1)=C\c1ccccc1 | - | - | - | - | -
COc1ccc(-c2csc(NCCc3nc4cc(Cl)c(Cl)cc4n3CCCO)n2)cc1 | . | . | . | - | .
CC(=O)Oc1ccc2ccccc2c1C(NC(=O)Cc1ccccc1)c1ccc(Cl)cc1 (stereo unspecified) | - | 63.1 | - | -9.8 | -
COC(=O)C1=C(C)N(c2cccc(C(C)=O)c2)C(=O)C1 | - | - | - | - | -
Cc1cccc(C)c1OCC(=O)Nc1oc(-c2ccccc2)c(-c2ccccc2)c1C#N | . | . | . | - | .
O=C(Cc1ccc(Br)cc1)N1CCN(c2ccccc2)CC1 | 98.7 | 88.0 | - | - | -
O=C(CSc1nc(-c2ccccc2)cc(=O)[nH]1)N1CCOCC1 | - | - | - | - | -
Cc1ccc(S(=O)(=O)Cc2ccc(C(=O)N3CCCCCC3)o2)cc1 | - | - | - | - | -
SMILES | CYP2C19 inhib | CYP2C9 inhib | CYP2C19 activ | Cav32 inh | CYP2C9 activ
CCC(=O)NCCc1nc2cc(NC(=O)c3ccccc3OC)ccc2n1C | - | - | - | - | -
NC(=O)CNC(=O)[C@@H]1CC2(CC(c3ccc(Cl)cc3)=NO2)CN1C(=O)c1ccc(Br)cc1 (stereo partly specified) | - | - | - | - | -
COCCCN1C(=O)c2ccc(C(=O)Nc3ccccc3OC)cc2C1=O | - | - | - | - | 2
NS(=O)(=O)c1ccc(Nc2nc(-c3ccc4ccccc4c3)cs2)cc1 | - | - | - | - | -
CCOC(=O)C1=C(CC)OC(N)=C(C#N)C1c1ccc(OC)cc1OC (stereo unspecified) | . | . | . | - | .
CCCc1[nH][nH]c(=O)c1C(c1ccc(Br)cc1)C(C#N)C#N (stereo unspecified) | - | 61 | - | - | -
COC(=O)C(Cc1cnc(Cl)s1)(C(=O)OC)c1ccc(C(F)(F)F)cc1[N+](=O)[O-] | 87 | 51 | - | -8.6 | -
CCN(Cc1ccccc1)C(c1cccs1)c1nnnn1C1CCCCC1 (stereo unspecified) | - | - | - | - | -
O=S(=O)(NC1CC1)c1cccc(S(=O)(=O)N2CCCC2)c1 | 81.8 | - | - | - | -
Cc1ccc(C(=O)C(C)OC(=O)c2cc3cc([N+](=O)[O-])ccc3oc2=O)cc1 (stereo unspecified) | - | 88 | - | - | -
O=C1[C@@H]2C(c3ccccc3Cl)=NO[C@@H]2C(=O)N1Cc1ccccc1 | 99 | 73 | - | - | -
COc1ccc(-c2[nH]c(-c3cccc(OC)c3)nc2SCC(=O)NCc2ccco2)cc1 | 94 | 84 | - | - | -
COC(=O)C1=C(C)NC(=O)/C1=C\c1cc(C)n(-c2ccccc2C)c1C | - | - | - | - | -
S=C(c1ccc(-c2ccc(Cl)cc2Cl)o1)N1CCCCC1 | 62.0 | 72.3 | - | - | -
O=C(Nc1ccsc1C(=O)N1CCCCCC1)c1ccccc1 | - | - | - | - | -
O=S(=O)(NC1CCCC1)c1cccc(S(=O)(=O)N2CCC(n3nnc4ccccc43)CC2)c1 | 74.8 | 71.8 | - | . | -
CC(C)n1c(SCc2cc(=O)[nH]c3ccccc23)nc2c1c(=O)n(C)c(=O)n2C | - | - | - | - | -
CCC(=O)Nc1nnc(-c2ccco2)o1 | - | - | - | - | -
CC(C(=O)NCc1cccnc1)N1C(=O)c2ccccc2C1=O (stereo unspecified) | . | . | . | - | .
Cc1ccc(Cl)cc1N1CCN(C(=O)Cc2cn(C)c3ccccc23)CC1 | 53 | - | - | - | -
Cc1ccc(NS(=O)(=O)c2ccc(CCC(=O)N3CCOCC3)cc2)cc1 | - | - | - | - | -
c1cnc2c(C3NCCc4c3[nH]c3ccccc43)cccc2c1 (stereo unspecified) | . | . | . | - | .
O=S(=O)(/N=C(/Sc1ccccc1)c1ccccc1)c1ccccc1 | 96.1 | 95.5 | - | . | -
O=C(c1ccc2snnc2c1)N1CCN(c2ccccn2)CC1 | 71.2 | - | - | - | -
Cc1cccc(-c2c3c(=O)n(C)c(=O)n(C)c3cn2CCO)c1 | - | - | - | - | -
SMILES | CYP2C19 inhib | CYP2C9 inhib | CYP2C19 activ | Cav32 inh | CYP2C9 activ
O=C(NCc1ccc(Cl)cc1)C(=O)NCC1OCCN1S(=O)(=O)c1cccs1 (stereo unspecified) | . | . | . | -5.97 | .
Cc1ccc([N+](=O)[O-])cc1N=C(c1cccc(Br)c1)N1CCOCC1 | 64 | 52 | - | -4.1 | -
Cc1ccc(NC(=O)CS(=O)(=O)c2c[nH]c3ccccc23)c(C)c1 | 75 | - | - | - | -
O=C(Nc1cccc(Br)c1)c1ccc(Cl)c(S(=O)(=O)N2CCOCC2)c1 | . | . | . | - | .
CC(C)OC(=O)/C(=C\C=C\c1ccccc1)NC(=O)c1ccccc1 | - | - | - | - | -
Oc1ccc(-c2nccc(-c3cccs3)n2)cc1 | - | 68 | - | - | -
COc1ccc(S(=O)(=O)N(Cc2cccs2)C2CCCC2)cc1 | - | - | - | . | -
Cc1[nH]nc2c1C(c1ccc(F)cc1)C1=C(CC(C)(C)CC1=O)N2 (stereo unspecified) | - | - | - | - | -

High-throughput results deposited in PubChem by several laboratories.
